From PubChem BioAssay (NCI)
Compounds without any hit were thinned out: in the full panel of roughly 79,000, 15% have a hit. Unmarked numbers belong to inactive results. Active and inactive are the calls of the source. Rule as the data show it: active = growth inhibition above about 70%; inactive = the rest.

assay: NCI Yeast Anticancer Drug Screen. Data for the mec2-1 strain (AID 157); settings: S. cerevisiae mec2-1 strain, at 50.0 µM, stronger effect = higher value
Method in brief: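 Test agents were screened against the mec2-1 yeast strain, with defined DNA repair or cell cycle alteration. Growth was scored as inhibition against vehicle-only controls.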

Structure (SMILES)	growth inhibition
S=C(S)NN1CCOCC1	97.8% (active)
COc1cc2c3c(cccc3c1)C(=O)N(CCN(C)C)C2=O	-5.45%
COC(=O)C1=C(C)NC(C)=C(C(=O)OCCCN2CCC(c3ccccc3)(c3ccccc3)CC2)C1c1cccc([N+](=O)[O-])c1 (stereo not given)	95.9% (active)
c1ccc2c(c1)Oc1cccc3cccc-2c13	17.6%
CN(C)CCOc1ccc2c(c1)C/C(=C/c1ncc([N+](=O)[O-])n1C)C2=O	89.2% (active)
Cc1ccc(CCC2=CCCc3c2ccc2ccccc32)cc1	6.45%
CNC(=O)OCc1c(COC(=O)NC)c(-c2ccc(Cl)c(Cl)c2)n2c1CCC2	87.5% (active)
Clc1ccccc1C1OC1c1ccccc1Cl (stereo not given)	21.9%
O=[N+]([O-])c1cc(CCl)ccc1CCl	98.9% (active)
O=C1C=CC(=O)c2c(O)c(Nc3ccc(OC(F)(F)F)cc3)c(Cl)c(O)c21	46.8%
S=c1[nH]nc(Nc2ccc(Cl)cc2)s1	91.8% (active)
Cn1ccnc1Oc1ccc(Cl)cc1	58.3%
BrCc1cccc2ccc3cccc(CBr)c3c12	21.8%
O=C1c2ccccc2-c2nc3ccccc3nc21	-35.1%
CCCCCCCCCCCCCCCCCCNC	69%
Oc1ccc(NCn2c(=S)sc3ccccc32)cc1	73.8% (active)
O=C1C2CC[C@@H]3C(=O)C(Cl)(Cl)[C@@H]3CCC2C1(Cl)Cl (stereo not given in full)	81.9% (active)
CC[n+]1ccc2c(C)c3[nH]c4ccc(O)cc4c3c(C)c2c1	59.5%
Cc1ccc(-n2cc(-c3ccc(Cl)cc3)c(C#N)c2N)cc1	47.3%
CC(=O)[O][Bi]([c]1ccccc1)[c]1ccccc1	89.5% (active)

Structure (SMILES)	growth inhibition
CC1=C(SCCO)C(=O)c2ccccc2C1=O	73.3% (active)
C/C(=N\O)C1CC2C=C(C#N)C1N(Cc1ccccc1)C2 (stereo not given)	7.3%
CC(Br)C(=O)c1ccc2cc(Br)c3ccccc3c2c1 (stereo not given)	27.4%
Nc1nc(-c2cccnc2)cc(-c2cc(-c3cccnc3)nc(N)n2)n1	1.1%
CC(C)=CC(=O)O[C@@H]1CC(C)(C)CC2C3=CCC4[C@]56CC[C@](O)(OC5)C(C)(C)C6CC[C@@]4(C)C3(C)CC[C@]21C(=O)O (stereo not given in full)	83.2% (active)
CCC(C)COC(=O)c1ccc(N=Cc2ccc(C=Nc3ccc(C(=O)OCC(C)CC)cc3)cc2)cc1 (stereo not given)	49.6%
Oc1cccc2c(Cl)ccnc12	93.2% (active)
O=C(O)c1cccc(-c2c3ccc(=O)cc-3oc3cc(O)ccc23)c1	23.1%
CN(CCc1ccccn1)c1ccc2c(c1)Cc1ccccc1-2	4.05%
Cc1cc(S(=O)(=O)/N=C(/NN)NNc2cccc(C(F)(F)F)n2)c(S)cc1Cl	7.75%
O=C1C2C(C(=O)N1c1ccc(OCc3ccccc3)cc1)C1c3ccccc3C2C2CCCCN21 (stereo not given)	-8.75%
Nc1ccccc1CC(O)C(=O)O (stereo not given)	52.1%
O=C(O)C1CCCCC1c1c2ccc(=O)c(O)c-2oc2c(O)c(O)ccc12 (stereo not given)	82.1% (active)
Cc1ccc2ccc(O)cc2c1	1.85%
O=C1C(=O)c2ccccc2C=C1[N+](=O)[O-]	29.4%
COC(=O)c1ccc(NCC2=CC(=O)C=CC2=O)cc1O	93.2% (active)
C(CCSC1=NCCN1)CSC1=NCCN1 (tested in a mixture with another compound)	99.5% (active)
N#Cc1c(N)[nH]c2ccc(Sc3ccccc3)cc12	62.8%
CCNc1nnc(CSc2nc(-c3ccccc3)c(-c3ccccc3)[nH]2)s1	66%
CC[C@@]1(O)C(=O)OCc2c1cc1n(c2=O)Cc2cc3c(N)cccc3nc2-1	36.7%
